In PubChem BioAssay (Tox21):
Inconclusive results are not listed. Active and inactive are the calls of the source. Calls come from the whole dose curve; as a rule, active = well fitted cell-killing curve with a large enough effect in the repeat runs; inconclusive = weak or mixed curves, or effect the other way; inactive = no such curve, though single readings can be large or run the other way. Positions of bridges follow the written chain, without caps; N, C: chain ends. Non-standard residues stand in square brackets, D forms with d. Residues, ends and D or L forms follow the SMILES beside them. hArg = N=C(N)NCCCC[C@H](N)C(=O)O; Mpa = O=C(O)CCS

Assay: qHTS assay to identify small molecule agonists of the RXR signaling pathway - cell viability counter screen (AID 1159529); note: nearly all actives have a fitted effect of over 50% in size
Details: RXR-alpha-bla HEK293T viability, CellTiter-Glo, 16 h; series mostly up to 76.8 µM
Description: National Center for Advancing Translational Sciences [NCATS]
NIH Chemical Genomics Center [NCGC]
U.S. Environmental Protection Agency [EPA]
National Institutes of Environmental Health Sciences [NIEHS]
National Toxicology Program [NTP]
U.S. Food and Drug Administration [FDA]
The Retinoid X receptor (RXR), a nuclear hormone receptor expressed in liver, spleen, placenta, epidermis, central nervous system. These receptors are able to form homo and heterodimers with other nuclear receptors and due to this heterodimerizing ability, RXR functions as master regulators producing diverse physiological effects. Three subtypes of RXR exist; alpha, beta and gamma. Retinoid X receptor alpha (RXR-alpha) has potential roles in metabolic signaling pathways, skin alopecia, dermal cysts, cardiac development, insulin sensitization etc. Therefore screening environmental chemicals on RXR-alpha signaling can be used for the studies focused on such therapeutic applications. For quantification of RXR-alpha ligands signaling, GeneBLAzer RXR alpha-UAS-bla HEK 293T (Life Technologies, Carlsbad, CA) cells containing a beta-lactamase reporter-gene under control of Retinoid X receptor-alpha response element were used to screen Tox21 10K library. The cytotoxicity of the Tox21 compound library against the RXR-alpha HEK 293T cell line was tested in parallel by measuring cell viability using CellTiter-Glo assay (Promega Corporation, Madison, WI) in the same wells.
Tox21 Assay Protocol Summary:
RXR-alpha HEK 293T cells were dispensed at 2,000 cells/6 uL of assay medium containing 2% charcoal-stripped FBS using a Multidrop Combi (ThermoFisher Scientific, Waltham, MA) dispenser. The assay was performed in black wall/clear-bottom 1536-well plates (Greiner Bio-One North America Inc. Monroe, NC). Tetraoctyl ammonium bromide was used as a positive control in the cytotoxicity screen. After the assay plates were incubated at 37 C and 5% CO2 for 5 hr, 23 nL of compounds dissolved in DMSO, positive control or DMSO only were transferred to the assay plate by a Pintool station (Kalypsys, San Diego, CA). The assay plates were incubated at 37 C and 5% CO2 for 16 hr. One uL of LiveBLAzer B/G FRET substrate (Life Technologies) was added using a Flying Reagent Dispenser (FRD) (Aurora Discovery, San Diego, CA) and the plates were incubated at room temperature for 2 hr. Fluorescence intensity (405 nm excitation, 460/530 nm emission) was measured using an Envision plate reader (PerkinElmer, Shelton, CT). For cytotoxicity, 4 uL/well of CellTiter-Glo reagent was added into the assay plates using an FRD. After 30 min incubation at room temperature, the luminescence intensity was measured using a ViewLux plate reader (PerkinElmer).
% is set by controls: 0 for no effect and ±100 for the full control effect.

| Compound | outcome | activity change, negative = cytotoxicity |
| --- | --- | --- |
| CCCCOCC(C)O (stereo not given) | inactive | – |
| C/C(=C1\CCOC(=O)S1)N(C=O)Cc1cnc(C)nc1N | inactive | – |
| NC(=O)[C@@H]1CSSCCC(=O)N[C@@H](CCCCN=C(N)N)C(=O)NCC(=O)N[C@@H](CC(=O)O)C(=O)N[C@@H](Cc2c[nH]c3ccccc23)C(=O)N2CCC[C@H]2C(=O)N1 ([Mpa][hArg]GDWPC-NH2; disulfide 1-7) | inactive | – |
| Cc1c(N)cccc1Cl | inactive | – |
| CCCCCc1cccc(=O)o1 | inactive | – |
| CO[Si](CCCn1c(=O)n(CCC[Si](OC)(OC)OC)c(=O)n(CCC[Si](OC)(OC)OC)c1=O)(OC)OC | inactive | – |
| CCCCCCCCCCCCCBr | inactive | – |
| COc1ccc2c(c1)c1c3n2CCN(C)C3=NCC1 | inactive | – |
| C=C(C)c1cccc(C(C)(C)N=C=O)c1 | inactive | – |
| COC(=O)c1cc(Cl)cc(Cl)c1 | inactive | – |
| C=CC/C=C/C | inactive | – |
| COC(=O)c1cccc(Cl)c1 | inactive | – |
| CC(C)Cn1cnc2c1c(=O)n(C)c(=O)n2C | inactive | – |
| CN(C)CCOC(=O)C(c1ccccc1)C1(O)CCCC1 (stereo not given) | inactive | – |
| Cc1ccc(N)cc1S(=O)(=O)O | inactive | – |
| CC(C)C1OCCN1CCOC(=O)NCCCCCCNC(=O)OCCN1CCOC1C(C)C (stereo not given) | inactive | – |
| CCO | inactive | – |
| OC1(c2ccc(Cl)cc2)CCNCC1 | inactive | – |
| O=C(Cl)c1ccccc1[N+](=O)[O-] | inactive | – |
| CC(O)COC(C)(C)C (stereo not given) | inactive | – |

| Compound | outcome | activity change, negative = cytotoxicity |
| --- | --- | --- |
| Cn1nnc2c(C(N)=O)ncn2c1=O | inactive | – |
| O=C(CCCl)NCCc1ccccc1 | inactive | – |
| Fc1ccccc1 | inactive | – |
| Nc1nc(-c2ccccc2)c(Br)c(=O)[nH]1 | inactive | – |
| Cc1ccc(C(C)NC(=O)[C@@H](NC(=O)OC(C)C)C(C)C)cc1 (stereo not given in full) | inactive | – |
| CCC(C(=O)OCCN1CCOC(c2ccccc2)C1C)c1ccccc1 (stereo not given) | inactive | – |
| CC(C)OC(=O)OCOP(=O)(CO[C@H](C)Cn1cnc2c(N)ncnc21)OCOC(=O)OC(C)C | inactive | – |
| COP(=O)(O)OP(=O)(O)OC | inactive | – |
| Cc1c(Cl)cccc1Cl | inactive | – |
| CCOC(=O)CC1(C)OCC(C)O1 (stereo not given) | inactive | – |
| COc1ccc(CCO)cc1 | inactive | – |
| N[C@@H](Cc1ccc(O)cc1)C(=O)O | – | 2.08% [at 6.97 µM] (inactive) |
| CCOc1cccc(N)c1 | inactive | – |
| N#Cc1cscn1 | inactive | – |
| CCCCCCCCCCCCCCCCCCOCCO | – | -0.661% [at 15.8 µM] (inactive) |
| CC(=O)CCC1=C(C)CCCC1(C)C | inactive | – |
| O=C(Cn1ccnc1[N+](=O)[O-])NCc1ccccc1 | inactive | – |
| CC1CC(=O)CC(C)(C)C1 (stereo not given) | inactive | – |
| O=C(CN1CCNCC1)NC1CCCCC1 | inactive | – |
| CCOc1ccccc1OCC1CNCCO1 (stereo not given) | inactive | – |
